The structures appear in SMILES notation. This is part of a sample that, as a whole, favours compounds with a hit. Of some 83,000 tested, about 20% had one in any assay.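 Step 1: grow cells in 96-well plates. Step 2: add test compound at a single concentration. Step 3: incubate 48 h. Step 4: record percent growth.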 Unmarked numbers belong to inactive results. Active and inactive are the calls of the source. How the source made its calls: active means growth percent below 10; inactive means the rest.

Experimental findings from PubChem BioAssay (NCI) are described below.

Test systems include SR leukemia; RPMI-8226 leukemia; OVCAR-8 ovarian; OVCAR-5 ovarian; OVCAR-4 ovarian; SK-OV-3 ovarian; IGROV1 ovarian; HS 578T breast; NCI/ADR-RES ovarian.
Holding throughout (assay): NCI-60 one-dose screen, 48 h (100 = growth as untreated, 0 = no growth, -100 = all killed)
Conditions in all cases: 10 µM unless noted

As for `Brc1ccc(-c2cc(-c3ccc4c(c3)OCCO4)n[nH]2)s1`, the growth with SR leukemia is 17.7%; in the assay with RPMI-8226 leukemia it was 13.4%; in the assay with OVCAR-8 ovarian, 36%; in the assay with OVCAR-5 ovarian, 58.1%; with OVCAR-4 ovarian it was 71.7%; in the assay on SK-OV-3 ovarian it was 55.1%. Besides, the growth is 34.6% with IGROV1 ovarian, 51.4% with HS 578T breast and 6.64% (active) with NCI/ADR-RES ovarian.
Regarding `N#Cc1cccc(-c2cc(-c3ccc4c(c3)OCCO4)[nH]n2)c1`, the growth in the assay on SR leukemia is 12.4%; in the assay on RPMI-8226 leukemia, 18.3%; with OVCAR-8 ovarian it was 35.3%; in the assay on OVCAR-5 ovarian it was 71.8%; in the assay on OVCAR-4 ovarian it was 79.2%; in the assay with SK-OV-3 ovarian, 54.3%. For the same compound, the growth in the assay with IGROV1 ovarian was 36.5%; in the assay on HS 578T breast, 40.1%; with NCI/ADR-RES ovarian, 20%.
For the compound `O=C(COc1ccc(/C=C2\C(=O)Nc3ccc(Cl)cc32)cc1)Nc1ccc(Cl)cc1`, the growth in the assay on SR leukemia is 44.9%; with RPMI-8226 leukemia, 68.7%; with OVCAR-8 ovarian, 60.1%; with OVCAR-5 ovarian, 69.8%; with OVCAR-4 ovarian, 59.2%; with SK-OV-3 ovarian, 88.3%. The growth with IGROV1 ovarian is 59.8%; in the assay on HS 578T breast, 77.6%; with NCI/ADR-RES ovarian, 59.6%.
Consider `N#Cc1c(-c2ccc(F)cc2)cc(-c2c[nH]c3ccccc23)nc1-c1c[nH]c2ccccc12`, for which the growth in the assay on SR leukemia is 89.1%; with RPMI-8226 leukemia, 101%; with OVCAR-8 ovarian it was 100%; with OVCAR-5 ovarian, 109%; in the assay with OVCAR-4 ovarian, 101%; with SK-OV-3 ovarian, 96.9%. Further, the growth in the assay on IGROV1 ovarian was 102%; with HS 578T breast it was 95.2%; with NCI/ADR-RES ovarian it was 103%.
Turning to `Cc1ccc(NC(=O)/C=C/c2ccc(OCCCOc3ccc4c(C)cc(=O)oc4c3)cc2)cc1`, the growth is 70.2% in the assay with SR leukemia; 90.1% in the assay with RPMI-8226 leukemia; 52.3% in the assay with OVCAR-8 ovarian; 91.6% in the assay on OVCAR-5 ovarian; 19.9% in the assay with OVCAR-4 ovarian; 79.8% in the assay with SK-OV-3 ovarian. Besides, the growth was 73.3% in the assay on IGROV1 ovarian, 40% in the assay on HS 578T breast and 52.5% in the assay on NCI/ADR-RES ovarian.
In the case of `N#Cc1c(-c2cccs2)c(C#N)c(=O)n(Cc2nc3ccccc3[nH]2)c1N`, the growth in the assay with SR leukemia was 92.5%; with RPMI-8226 leukemia, 95.9%; with OVCAR-8 ovarian, 95.1%; in the assay with OVCAR-5 ovarian, 116%; in the assay with OVCAR-4 ovarian, 99.6%; in the assay on SK-OV-3 ovarian, 95.4%. The growth with IGROV1 ovarian was 61.7%; in the assay with HS 578T breast it was 102%; with NCI/ADR-RES ovarian, 99.5%.
`NS(=O)(=O)c1ccc(CCn2c(-c3ccc(C(=O)O)cc3)nc(-c3ccccc3)c2-c2ccccc2)cc1`: the growth in the assay with SR leukemia is 99.7%; in the assay on RPMI-8226 leukemia, 100%; in the assay with OVCAR-8 ovarian it was 111%; in the assay with OVCAR-5 ovarian, 103%; in the assay on OVCAR-4 ovarian, 99.4%; in the assay on SK-OV-3 ovarian, 111%. The growth in the assay with IGROV1 ovarian is 108%; in the assay with HS 578T breast, 101%; in the assay on NCI/ADR-RES ovarian, 105%.
As for `CC(C)[C@H]1c2[nH]c3ccccc3c2C[C@H]2C(=O)N(CCCCCCC(=O)NO)CC(=O)N12`, the growth is 33.6% in the assay with SR leukemia; 58.6% in the assay on RPMI-8226 leukemia; 60.8% with OVCAR-8 ovarian; 81.5% with OVCAR-5 ovarian; 99.9% in the assay with OVCAR-4 ovarian; 95% in the assay on SK-OV-3 ovarian. Besides, the growth with IGROV1 ovarian is 92.9%; in the assay on HS 578T breast, 74.2%; in the assay with NCI/ADR-RES ovarian it was 95.3%.
For `C#C[C@]1(O)CC[C@H]2[C@@H]3CC=C4c5sc(NCc6ccccc6)nc5CC[C@]4(C)[C@H]3CC[C@@]21C`, the growth in the assay with SR leukemia is 3.34% (active); in the assay with RPMI-8226 leukemia it was -25.3% (active); in the assay with OVCAR-8 ovarian, 65.2%; in the assay on OVCAR-5 ovarian it was 84%; in the assay on OVCAR-4 ovarian, 73.6%; in the assay with SK-OV-3 ovarian, -10% (active). In addition, the growth in the assay on IGROV1 ovarian is 76.8%; in the assay on HS 578T breast, -4.78% (active); in the assay on NCI/ADR-RES ovarian, 72.4%.
Consider `Cc1ccccc1N1CCN(C2=C(Cl)C(=O)c3ncccc3C2=O)CC1`, for which the growth was -24.1% (active) with SR leukemia; 11.5% with RPMI-8226 leukemia; 70% in the assay on OVCAR-8 ovarian; 98.4% with OVCAR-5 ovarian; 59% in the assay on OVCAR-4 ovarian; 95.8% in the assay with SK-OV-3 ovarian. The growth with IGROV1 ovarian is 77.3%; with HS 578T breast, 57.4%; in the assay on NCI/ADR-RES ovarian, 73.7%.
As to `N#Cc1nc(-c2ccc(Cl)cc2)oc1N1CCC(S(=O)(=O)N2CCOCC2)CC1`, the growth in the assay on SR leukemia is 88.6%; in the assay on RPMI-8226 leukemia, 105%; in the assay on OVCAR-8 ovarian, 101%; in the assay on OVCAR-5 ovarian, 102%; with OVCAR-4 ovarian, 100%; in the assay on SK-OV-3 ovarian, 119%. For the same compound, the growth in the assay with IGROV1 ovarian is 90.5%; in the assay on HS 578T breast, 105%; with NCI/ADR-RES ovarian, 100%.
Consider `CCOC(=O)C(=O)Nc1ccc2c(ccn2C(=O)c2cccc(F)c2)c1`, for which the growth in the assay on SR leukemia is 96.3%; in the assay with RPMI-8226 leukemia, 101%; in the assay on OVCAR-8 ovarian it was 93.1%; with OVCAR-5 ovarian, 92.4%; in the assay on OVCAR-4 ovarian, 101%; in the assay on SK-OV-3 ovarian it was 103%. Further, the growth in the assay on IGROV1 ovarian is 103%; in the assay on HS 578T breast it was 94.4%; in the assay with NCI/ADR-RES ovarian, 100%.
On to `CN1CCN(Cc2ccc(NC(=O)c3cncc(C#Cc4cnc5ccc(NCCO)nn45)c3)cc2C(F)(F)F)CC1`, for which the growth in the assay with SR leukemia was 4.47% (active); with RPMI-8226 leukemia, -15.2% (active); in the assay with OVCAR-8 ovarian it was 1.73% (active); in the assay with OVCAR-5 ovarian it was 5.23% (active); with OVCAR-4 ovarian, -9.76% (active); with SK-OV-3 ovarian it was -10.5% (active). For the same compound, the growth with IGROV1 ovarian was -1.21% (active); in the assay with HS 578T breast, -13.3% (active); in the assay on NCI/ADR-RES ovarian, 81.1%.
With `COc1ccc(/C=N\NC(=O)c2cnn(CC(O)c3ccccc3)c2N)cc1OCc1ccc(Cl)cc1` (stereo unspecified), the growth is 65.8% in the assay with SR leukemia; 65.5% in the assay on RPMI-8226 leukemia; 74% in the assay with OVCAR-8 ovarian; 79.9% in the assay on OVCAR-5 ovarian; 74.1% in the assay with OVCAR-4 ovarian; 93.8% with SK-OV-3 ovarian. The growth in the assay on IGROV1 ovarian was 91.9%; in the assay with HS 578T breast, 43.2%; in the assay with NCI/ADR-RES ovarian, 72.2%.
